Out of some 2,400 compounds screened, about 2,200 (92%) were called active.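 Rule for the calls: active = mean inhibition over triplicate runs exceeds the cutoff derived for the earlier primary screen (cut at about 25% in these data); inactive = the rest.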 So high a share suggests a set chosen from earlier hits. The list shows a part of the results.
Molecular target: Platelet-activating factor acetylhydrolase IB subunit alpha2 (Homo sapiens) (UniProt P68402)
Assay: PAFAH1B2 inhibitors, confirmation, biochemical, fluorescence polarization, FP-rhodamine probe, triplicate (AID 493034);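 note: 0% = enzyme with DMSO and 100% = wells lacking PAFAH1B2 protein; inhibitors lower polarization by leaving the probe unbound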
Conditions: recombinant PAFAH1B2, FP-rhodamine probe fluorescence polarization; at 3.39 µM; active compounds read high

Chain of Platelet-activating factor acetylhydrolase IB subunit alpha2 (Homo sapiens) (P68402 whole entry, looked up): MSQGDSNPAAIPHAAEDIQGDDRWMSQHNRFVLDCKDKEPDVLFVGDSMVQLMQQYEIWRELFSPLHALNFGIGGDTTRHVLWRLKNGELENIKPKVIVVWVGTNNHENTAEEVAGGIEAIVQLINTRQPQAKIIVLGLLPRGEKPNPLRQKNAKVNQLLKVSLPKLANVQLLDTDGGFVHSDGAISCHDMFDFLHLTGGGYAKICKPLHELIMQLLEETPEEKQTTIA

inhibition, active:
CCCn1cnc2cc(NCc3ccc(Br)cc3)ccc21 33.7%
N#Cc1c(-c2ccccc2)nc(SCC(=O)Nc2ccc(OC(F)(F)Cl)cc2)[nH]c1=O 76.1%
Cc1c(C(=O)N2CCOCC2)cc(C(C)(C)C)n1-c1ccccc1 41%
Oc1cc2c(cc1O)CN(C(=S)NCCc1ccc(Cl)cc1)CCC2 55.2%
Cc1ccc(S(=O)(=O)N2CCC(=O)N(C(COC(=O)Nc3ccccc3)Cc3ccccc3)CC2)cc1 (stereo not given) 32.5%
Cc1ccc([C@@H]2CC=C(C(=O)O)[C@H](c3ccc(C(C)(C)C)cc3)N2S(=O)(=O)c2ccc(C)cc2)cc1 95.5%
COc1ccc(NC(=O)Nc2cccc3c2O[C@H](CN(C)C(=O)Nc2ccc(C(F)(F)F)cc2)[C@@H](C)CN([C@H](C)CO)C3=O)cc1 56.9%
O=C(CC1CC2CCC1C2)Nc1nc(-c2ccccn2)cs1 (stereo not given) 45.4%
O=[N+]([O-])c1ccc(S(=O)(=O)NNC(=S)NCCc2ccccc2)cc1 38.5%
C[C@H](CO)N1C[C@H](C)[C@@H](CN(C)C(=O)Nc2ccc(C(F)(F)F)cc2)Oc2c(NC(=O)Nc3ccc(C(F)(F)F)cc3)cccc2C1=O 62.5%
CC(/C=C1\SC(=S)N(NS(=O)(=O)c2ccccc2)C1=O)=C\c1ccccc1 39.6%
O=C(O)c1[nH]c2ccccc2c1C(c1cccc(O)c1)c1c(C(=O)O)[nH]c2ccccc12 80.5%
CCOc1ccc2nc(NC(=O)CSc3nc(-c4ccccc4)c(C#N)c(=O)[nH]3)sc2c1 81.7%
Cc1ccc(S(=O)(=O)N2[C@@H](c3ccc(C(C)(C)C)cc3)C(C(=O)O)=CC[C@H]2c2ccc(Cl)c(Cl)c2)cc1 58.5%
COc1cc(Cl)cc(C(c2c(C(=O)O)[nH]c3ccccc23)c2c(C(=O)O)[nH]c3ccccc23)c1O 71%
Cc1ccc(S(=O)(=O)N2[C@@H](c3ccc(Br)cc3)C(C(=O)O)=CC[C@H]2c2ccc(Cl)c(Cl)c2)cc1 85.2%
N#Cc1c(NC(=O)C2CC=CCC2C(=O)O)sc2c1CCCCCC2 (stereo not given) 41.1%
O=C(COC(=O)C12CC3CC(CC(Br)(C3)C1)C2)Nc1cccnc1Cl 36.7%
COC(=O)c1c(NC(=O)C2C3CCC(O3)C2C(=O)O)sc2c1CCCCCC2 (stereo not given) 39.5%
C=C(C)C(COc1c2occc2cc2ccc(=O)oc12)OC(C)(C)C(O)COc1c2occc2cc2ccc(=O)oc12 (stereo not given) 67.4%
CC(Oc1ccc2c(-c3ccccc3)cc(=O)oc2c1)C(=O)NC(Cc1c[nH]c2ccccc12)C(=O)O (stereo not given) 59%
O=C(/C=C/c1ccccc1)CC(O)(c1ccccc1)C(F)(F)F (stereo not given) 38.1%
Cc1ccc(NS(=O)(=O)c2cc([N+](=O)[O-])ccc2NNC(=S)Nc2cccc(Cl)c2)c(C)c1 30.2%
O=C(CCc1ccccc1)c1c(O)cc(O)cc1O 26.6%
Nc1nc(-c2ccc(F)cc2)cs1 55.6%
CCOC(=O)Cc1csc(NC(=O)CSc2nc(-c3ccccc3)c(C#N)c(=O)[nH]2)n1 63.6%
O=C1NC[C@@H](c2ccccc2)OC(=O)[C@@H](Cc2ccc(F)cc2)CC/C=C/C[C@H]1CC(=O)N(CCO)Cc1ccccc1 57.9%
O=[N+]([O-])c1cc(-c2cnc3ccccc3n2)ccc1Oc1ccc(Br)cc1 51.6%
Cc1ccc(S(=O)(=O)Oc2ccc(C3C4=C(CCCC4=O)N(CCC(=O)O)C4=C3C(=O)CCC4)cc2Cl)cc1 33.9%
Cc1ccc(Sc2ccc(/C=C3/C(=O)NN(c4ccccc4)C3=O)o2)cc1 73.8%
O=C(O)c1ccn2c(C(=O)c3ccccc3)c(-c3ccccc3)cc2c1 27.1%
O=C(NCc1ccccc1)C12CC3CC(CC(Br)(C3)C1)C2 27.1%

inhibition, inactive:
Cc1ccc(S(=O)(=O)NC(=O)Nc2nc(-c3ccc(F)c(F)c3)cs2)cc1 9.68%
NC(=O)c1c(NC(=O)CN2CCN(S(=O)(=O)c3ccccc3)CC2)sc2c1CCC2 1.51%
CCCCn1c(N)c(N(CC(C)C)C(=O)CN2C(=O)NC3(CCC(C(C)(C)CC)CC3)C2=O)c(=O)[nH]c1=O (stereo not given) 16.4%
CCN(CC)CCN(C(=O)c1ccc(S(=O)(=O)N(CC)c2ccccc2)cc1)c1nc2c(OC)ccc(OC)c2s1 16.4%
Cc1ccc(C(c2nnnn2Cc2ccccc2)N2CCN(Cc3ccccc3)CC2)cc1 (stereo not given) 16.6%
CCCCCCCCN1[C@@H](CC(=O)O)c2ccc(C(F)(F)F)cc2S1(=O)=O 21.7%
O=C(O)c1cc(NC(=S)NC(=O)C(c2ccccc2)c2ccccc2)ccc1Cl 20.9%
Cc1ccc(S(=O)(=O)CCC(=O)NCCN2C(=O)S/C(=C/c3ccc(F)cc3)C2=O)cc1 21.1%
CC(=O)N1CCOc2ccc(S(=O)(=O)NCc3ccc(C)cc3)cc21 23.4%
Cc1ccc(S(=O)(=O)Nc2ccc(S(=O)(=O)NCC3CCCO3)cc2)cc1 (stereo not given) 23.3%
CC(NC(=O)c1ccc([N+](=O)[O-])o1)C12CC3CC(CC(C3)C1)C2 (stereo not given) 18%
CC(C)CNC(=O)c1cccc(NC(=O)CSc2ccc(Cl)cc2)c1 22.5%
CCn1c(SCC(=O)N(C)C)nc2cc(S(=O)(=O)N3CCOCC3)ccc21 4.4%
COC(=O)c1cc(NS(=O)(=O)c2ccc(N3CCCCCC3)c([N+](=O)[O-])c2)cc(C(=O)OC)c1 23.8%
CCc1ccc2nc3sc(C(=O)Nc4nnc(CC)s4)c(N)c3cc2c1 19.1%
O=C(CSc1nc(C2CC2)nc2ccccc12)Nc1ccc2c(c1)OCCO2 1.2%
COc1ccc(/C=C\C(=O)CC(O)(c2ccccc2)C(F)(F)F)cc1 (stereo not given) 21.6%
O=C(NCc1cccnc1)C(=O)Nc1nc(C23CC4CC(CC(C4)C2)C3)cs1 23.7%
CC(C)c1ccc(C(C)NCCS(=O)(=O)c2ccc(Cl)cc2)cc1 (stereo not given) 18.1%
Nc1ccc(CSc2ccc(Cl)cc2)cc1 21.7%
O=C(COC(=O)CCSc1ccccc1)Nc1cc(F)ccc1F 10.5%
O=[N+]([O-])c1cc(C2Nc3cccc4cccc(c34)N2)ccc1Cl -0.07%
N#C/C(=C/c1cn[nH]c1-c1ccc(Br)cc1)C(=O)O 20.3%
O=C(N/N=C/c1cc([N+](=O)[O-])ccc1O)Nc1ccccc1 16.1%
Cc1noc(C)c1COc1ccccc1C(=O)NC(C)c1ccc(Cl)cc1 (stereo not given) 15.7%
CCOc1cc2[nH]c(=O)n(CCCC(=O)NCc3ccc(OC)cc3)c(=O)c2cc1OCC 3.79%
O=C(O/N=C1/CCCc2occc21)c1ccc(Cl)cc1Cl 19.3%
CCCCc1cc(=O)oc2cc(C)cc(OCC(=O)NC(Cc3ccc(Cl)cc3)C(=O)O)c12 (stereo not given) 22.2%

— PubChem BioAssay AID493034 (The Scripps Research Institute Molecular Screening Center, 2011)
